Several values for one entry are separate records, joined by “and”; a condition that tells them apart may be missing. Equal values may be shown once. Results filed as inconclusive are left out. Activity calls are given as the source filed them. Unless noted, calls follow the shape of the dose curve; as a rule, active = well fitted curve in the direction sought with a large enough effect; inconclusive = small, poorly fitted or top-dose-only effect, or another doubt; inactive = no such curve, though single readings can be large; an effect the other way counts as inactive or inconclusive.
What was measured:
[1] = qHTS assay for small molecule antagonists of peroxisome proliferator-activated receptor delta signaling (AID 588535; active = well fitted inhibition curve with a large enough effect in the signal ratio, with a control signal flat, not every such curve was filed as active; the % refers to the signal ratio;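 as to max response: cells co-treated with a PPAR-delta agonist as stimulator during compound exposure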); details: HEK293T PPARd-UAS-bla, beta-lactamase FRET ratio, 18 h; 460 nm channel
Summary of the method: (§1)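 Titrations were run on PPAR-delta-UAS-bla HEK293T cells in charcoal/dextran-stripped serum, incubated 18 h at 37 C. CCF4 fluorescence (460/530 nm) after 2 h RT; Hill equation yields IC50 and maximal response.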

[2] = biological target: Peroxisome proliferator-activated receptor delta (Homo sapiens) (UniProt Q03181); assay: as above; details: HEK293T PPARd-UAS-bla, beta-lactamase FRET ratio, 18 h; series mostly up to 76.7 µM
Chain of Peroxisome proliferator-activated receptor delta (Homo sapiens) (Q03181 whole entry, looked up): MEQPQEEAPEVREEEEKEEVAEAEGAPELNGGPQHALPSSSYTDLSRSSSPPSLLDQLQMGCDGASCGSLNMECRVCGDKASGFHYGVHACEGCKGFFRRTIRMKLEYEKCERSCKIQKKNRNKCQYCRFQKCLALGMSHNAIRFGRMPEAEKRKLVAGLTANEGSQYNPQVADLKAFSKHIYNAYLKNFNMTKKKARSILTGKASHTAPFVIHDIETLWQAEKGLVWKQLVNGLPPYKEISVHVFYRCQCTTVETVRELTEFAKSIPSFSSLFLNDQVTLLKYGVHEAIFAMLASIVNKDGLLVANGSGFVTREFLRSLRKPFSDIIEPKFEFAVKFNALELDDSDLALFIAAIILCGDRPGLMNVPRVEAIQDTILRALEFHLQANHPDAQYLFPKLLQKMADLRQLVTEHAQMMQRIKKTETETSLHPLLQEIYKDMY
Summary of the method: as §1

[3] = biological target: Vitamin D3 receptor (Homo sapiens) (UniProt P11473); assay: qHTS assay for small molecule antagonists of vitamin D receptor signaling (AID 588541; calls by dose curve;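 also: receptor activated by calcitriol during compound treatment; % is scaled to controls: 0 for no effect and ±100 for the full control effect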); details: HEK293T VDR-UAS-bla, beta-lactamase ratio, antagonist mode; series mostly up to 76.7 µM
Chain of Vitamin D3 receptor (Homo sapiens) (P11473 whole entry, looked up): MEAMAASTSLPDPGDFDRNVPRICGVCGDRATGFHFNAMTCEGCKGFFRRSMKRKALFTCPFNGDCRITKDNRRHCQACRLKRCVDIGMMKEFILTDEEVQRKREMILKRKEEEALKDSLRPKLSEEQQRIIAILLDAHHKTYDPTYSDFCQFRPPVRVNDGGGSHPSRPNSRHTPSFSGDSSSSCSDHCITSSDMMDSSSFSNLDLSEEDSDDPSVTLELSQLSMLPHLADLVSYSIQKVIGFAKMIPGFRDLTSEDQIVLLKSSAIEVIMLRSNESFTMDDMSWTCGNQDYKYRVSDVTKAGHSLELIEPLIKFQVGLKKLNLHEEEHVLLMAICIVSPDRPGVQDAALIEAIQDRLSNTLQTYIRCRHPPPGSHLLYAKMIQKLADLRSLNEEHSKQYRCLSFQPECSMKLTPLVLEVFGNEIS
Summary of the method: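 Antagonist-mode beta-lactamase reporter assay: HEK293T VDR-UAS-bla cells were exposed to titrated compound alongside 1-alpha,25-dihydroxyvitamin D3 at 3 nM final for 16 h. Values were normalized to the 50 nM agonist control and DMSO basal, with IC50 and efficacy from Hill equation fits.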

[4] = biological target: Vitamin D3 receptor (Homo sapiens) (UniProt P11473); assay: qHTS assay for small molecule agonists of vitamin D receptor signaling (AID 588543; calls by dose curve;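 also: 0% = DMSO basal and 100% = reference agonist control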); details: HEK293T VDR-UAS-bla, beta-lactamase ratio, 16 h; series mostly up to 76.8 µM
Summary of the method: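 β-lactamase reporter, VDR-UAS-bla HEK293T, agonist mode. Cells plated 5 h at 37 °C, compound titration 16 h at 37 °C, CCF4 dye 2 h RT, ratio 460/530 nm. Hill fit → EC50, efficacy vs 50 nM 1α,25-(OH)2D3.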

[5] = biological target: Thyroid hormone receptor beta (Homo sapiens) (UniProt P10828); assay: qHTS assay for small molecule agonists of thyroid hormone receptor beta signaling (AID 588545; calls by dose curve;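 also: 0% = DMSO only and 100% = 10 nM T3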); details: TR-UAS-bla GripTite HEK 293, beta-lactamase ratio, agonist mode, 18 h; series mostly up to 76.7 µM
Chain of Thyroid hormone receptor beta (Homo sapiens) (P10828 whole entry, looked up): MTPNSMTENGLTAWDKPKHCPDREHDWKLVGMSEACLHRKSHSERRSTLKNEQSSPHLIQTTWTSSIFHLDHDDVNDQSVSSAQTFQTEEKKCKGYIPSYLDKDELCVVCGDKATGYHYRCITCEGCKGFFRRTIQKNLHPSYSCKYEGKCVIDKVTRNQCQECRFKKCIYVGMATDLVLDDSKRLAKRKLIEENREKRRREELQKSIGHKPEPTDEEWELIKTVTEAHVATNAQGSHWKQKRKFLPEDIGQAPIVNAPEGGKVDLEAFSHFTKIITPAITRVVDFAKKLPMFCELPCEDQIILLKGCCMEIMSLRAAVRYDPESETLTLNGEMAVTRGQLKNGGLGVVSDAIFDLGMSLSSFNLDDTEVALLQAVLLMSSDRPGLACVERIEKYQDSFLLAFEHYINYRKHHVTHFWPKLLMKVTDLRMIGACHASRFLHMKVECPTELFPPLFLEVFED
Summary of the method: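 Efficacy and EC50 values derive from Hill fits of qHTS titration data, normalized to 10 nM T3 and DMSO-only wells. HEK 293 reporter cells were stimulated for 18 hrs at 37 C, with beta-lactamase activity measured by CCF4 fluorescence.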

[6] = biological target: Thyroid hormone receptor beta (Homo sapiens) (UniProt P10828); assay: qHTS assay for small molecule antagonists of thyroid hormone receptor beta signaling (AID 588547; active = well fitted inhibition curve with a large enough effect in the signal ratio, with a control signal flat, not every such curve was filed as active; the % refers to the signal ratio;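 also: cells stimulated with 0.4 nM T3 agonist during compound exposure; % is scaled to controls: 0 for no effect and ±100 for the full control effect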); details: TR-UAS-bla HEK293, beta-lactamase ratio, antagonist mode, 18 h
Summary of the method: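 Inhibition of T3-driven (0.4nM final) beta-lactamase reporter activity was measured over 0.59 nM to 92 uM compound after 18 h at 37 C. The cells were GripTite HEK293 TR-UAS-bla in charcoal/dextran-stripped serum, with CCF4 ratio read-out and IC50 from Hill fits.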

[7] = qHTS assay for small molecule activators of the p53 signaling pathway (AID 651743; active = well fitted activation curve with a large enough effect in the signal ratio, not every such curve was filed as active; the % refers to the signal ratio; also: % of control where 0% means no effect); details: HCT-116 p53RE-bla, beta-lactamase FRET ratio, 16 h; activation: stronger effect = higher value
Summary of the method: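 After 16 hours compound treatment at 37 C, HCT-116 cells stably expressing p53RE-driven beta-lactamase were loaded with LiveBLAzer B/G FRET substrate for 2 hours at room temperature. Fluorescence intensity served as the p53 activation read-out.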

[8] = qHTS assay for small molecule activators of the nuclear factor-kappa B (NF-kB) signaling pathway (AID 651749; active = well fitted activation curve with a large enough effect in the signal ratio; the % refers to the signal ratio; also: potency is read from the fitted curve at half-maximal effect; as to activation: % of control where 0% means no effect); details: NF-kB-bla ME-180 cells, beta-lactamase FRET ratio, 16 h; activation: stronger effect = higher value
Summary of the method: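 Activation measured after 16 hr compound treatment at 37C, 5% CO2, of 2,000 ME-180 cells/well stably expressing an NF-kB response element–driven beta-lactamase reporter, via FRET-disruption fluorescence.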

[9] = qHTS assay for environmental chemicals that activate the Aryl hydrocarbon Receptor (AhR) signaling pathway (AID 651777); details: 1A2-DRE human hepatoma cells, luciferase, 24 h; activation: stronger effect = higher value; also: % of control where 0% means no effect; nearly all actives have a fitted effect of over 15% in size
Summary of the method: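 Luminescence (One-Glo, 30 min, room temperature) reports AhR-driven luciferase in stably transfected human hepatoma cells bearing DRE and CYP1A2 promoter. Cells (1,200/well) were treated with compound for 24 hr at 37 C in qHTS format.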

[10] = biological target: Peroxisome proliferator-activated receptor alpha (Homo sapiens) (UniProt Q07869); assay: qHTS assay for small molecule agonists of the peroxisome proliferator-activated receptor alpha (PPARalpha) signaling pathway (AID 651778); details: PathHunter PPARalpha complementation, chemiluminescence, 6 h; max response: stronger effect = higher value; also: % of control where 0% means no effect
Chain of Peroxisome proliferator-activated receptor alpha (Homo sapiens) (Q07869 whole entry, looked up): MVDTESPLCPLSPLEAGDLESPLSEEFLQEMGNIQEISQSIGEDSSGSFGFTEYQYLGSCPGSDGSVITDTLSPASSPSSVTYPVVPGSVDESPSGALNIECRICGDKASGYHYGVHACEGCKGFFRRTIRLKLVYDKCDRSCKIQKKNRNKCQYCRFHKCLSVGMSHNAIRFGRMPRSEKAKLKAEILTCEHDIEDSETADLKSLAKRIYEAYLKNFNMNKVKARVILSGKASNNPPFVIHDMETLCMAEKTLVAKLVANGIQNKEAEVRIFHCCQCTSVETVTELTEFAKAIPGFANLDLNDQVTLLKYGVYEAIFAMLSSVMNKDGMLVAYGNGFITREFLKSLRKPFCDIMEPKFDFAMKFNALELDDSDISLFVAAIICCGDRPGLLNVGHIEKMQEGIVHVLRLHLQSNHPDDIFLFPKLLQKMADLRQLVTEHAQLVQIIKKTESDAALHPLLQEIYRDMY
Summary of the method: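 Chemiluminescence from complemented enzyme reported PPARalpha activation in cells after 6 hr of compound treatment at 37 C. The detection reagent was incubated for 60 min at room temperature, and compounds were scored as agonists.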

[11] = qHTS assay for small molecule agonists of the antioxidant response element (ARE) signaling pathway measured by Nrf2-dependant transcriptional activity (AID 720636; active = well fitted curve in the direction sought with a large enough effect in the repeat runs; an effect the other way counts as inactive or inconclusive; also: % of control where 0% means no effect); details: ARE-luc HepG2, Nrf2 luciferase reporter, 16 h; series mostly up to 92.4 µM
Summary of the method: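 Nrf2-dependent transcription read as ONE-Glo luciferase signal from ARE-luc HepG2 reporter cells after 16 hr compound treatment at 37 C, 5% CO2, in assay medium with 1% dialyzed FBS.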

[12] = qHTS assay for small molecule agonists of the antioxidant response element (ARE) signaling pathway measured by Nrf2-dependant transcriptional activity - cell viability counter screen (AID 720653; active = well fitted curve in the direction sought with a large enough effect in the repeat runs; an effect the other way counts as inactive or inconclusive; also: % is scaled to controls: 0 for no effect and ±100 for the full control effect); details: ARE-bla HepG2 viability, CellTiter-Glo ATP luminescence, 16 h; max response: stronger effect = lower value
Summary of the method: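 Cytotoxicity counter screen: intracellular ATP quantified by CellTiter-Glo luminescence in the same ARE-bla HepG2 plates, after 16 h compound exposure and a 2 h beta-lactamase substrate step.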

[13] = qHTS assay for cell viability of HEK293 cells (AID 743288); details: ATP luminescence (CellTiter-Glo), 18 h; max response: stronger effect = lower value; also: nearly all actives have a fitted effect of over 50% in size; also: potency is read from the fitted curve at half-maximal effect
Summary of the method: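 ATP luminescence (CellTiter-Glo) reports metabolically competent cell number after parental HEK293 cells, 2,000/well, were treated with DMSO-dissolved compounds for 18 h at 37 C; reagent incubation 30 min, room temperature.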

[14] = qHTS assay for cell viability of the p53RE-bla HCT-116 cell line (AID 743292); details: p53RE-bla HCT-116 viability, ATP luminescence, 16 h; series mostly up to 95 µM; also: nearly all actives have a fitted effect of over 55% in size; also: potency is read from the fitted curve at half-maximal effect
Summary of the method: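 ATP-based luminescent viability (CellTiter-Glo, 30 min RT) after 16 h compound treatment at 37 C of p53RE-bla HCT-116 cells, seeded at 4,000 cells/well and rested 5 h before dosing.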

[15] = qHTS assay for small molecule agonists of retinoid X receptor alpha signaling (AID 588544; calls by dose curve;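 as to activation: 0% = DMSO basal wells and 100% = reference agonist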); details: HEK293T RXRa-UAS-bla, beta-lactamase reporter, 18 h; 530 nm emission
[16] = biological target: Retinoic acid receptor RXR-alpha (Homo sapiens) (UniProt P19793); assay: as above; details: HEK293T RXRa-UAS-bla, beta-lactamase reporter, 18 h; series mostly up to 76.7 µM
Chain of Retinoic acid receptor RXR-alpha (Homo sapiens) (P19793 whole entry, looked up): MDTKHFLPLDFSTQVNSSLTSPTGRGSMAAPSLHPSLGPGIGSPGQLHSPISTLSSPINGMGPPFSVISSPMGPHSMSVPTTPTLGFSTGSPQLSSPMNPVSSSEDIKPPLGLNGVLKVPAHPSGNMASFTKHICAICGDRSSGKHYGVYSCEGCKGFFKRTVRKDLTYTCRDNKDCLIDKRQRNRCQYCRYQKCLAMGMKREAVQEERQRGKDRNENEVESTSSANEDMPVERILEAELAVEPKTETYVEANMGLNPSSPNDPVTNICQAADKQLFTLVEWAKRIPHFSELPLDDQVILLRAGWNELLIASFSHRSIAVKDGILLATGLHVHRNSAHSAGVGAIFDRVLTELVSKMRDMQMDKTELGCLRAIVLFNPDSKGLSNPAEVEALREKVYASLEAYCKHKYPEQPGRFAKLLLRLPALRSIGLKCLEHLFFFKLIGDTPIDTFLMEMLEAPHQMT

[17] = qHTS assay for small molecule antagonists of retinoid X receptor alpha signaling (AID 588546; active = well fitted inhibition curve with a large enough effect in the signal ratio, with a control signal flat, not every such curve was filed as active; the % refers to the signal ratio); details: HEK293T RXRa-UAS-bla, beta-lactamase ratio, antagonist mode; measured here: W530 green channel, cytotoxicity proxy
Summary of the method: (§2)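 Beta-lactamase reporter inhibition, read as CCF4 fluorescence ratio (ex 405, em 460/530 nm) after 2 h at RT. HEK293T UAS-bla cells, 2500/well, were stimulated with 9-cis-RA at 500 or 100 nM final alongside test compound for 18 h at 37 C.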

[18] = biological target: Nuclear receptor subfamily 1 group I member 2 (Rattus norvegicus) (UniProt Q9R1A7); assay: qHTS assay for small molecule activators of the rat pregnane X receptor (rPXR) signaling pathway (AID 651751; call rule not given here; also: 0% is about no effect); details: rPXR reporter cells, luciferase (One-Glo), 24 h
Chain of Nuclear receptor subfamily 1 group I member 2 (Rattus norvegicus) (Q9R1A7 whole entry, looked up): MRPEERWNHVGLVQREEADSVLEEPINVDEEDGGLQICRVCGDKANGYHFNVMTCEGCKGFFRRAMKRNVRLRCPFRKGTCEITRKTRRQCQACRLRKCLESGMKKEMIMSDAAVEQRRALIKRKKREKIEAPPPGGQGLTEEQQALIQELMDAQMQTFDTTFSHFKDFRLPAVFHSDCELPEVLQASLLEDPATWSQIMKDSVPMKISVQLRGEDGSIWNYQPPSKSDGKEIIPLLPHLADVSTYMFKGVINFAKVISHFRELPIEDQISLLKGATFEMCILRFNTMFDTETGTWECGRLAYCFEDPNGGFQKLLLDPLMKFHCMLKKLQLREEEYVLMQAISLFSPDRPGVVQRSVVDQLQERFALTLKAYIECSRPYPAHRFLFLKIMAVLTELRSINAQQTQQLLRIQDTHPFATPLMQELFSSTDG

[19] = biological target: Retinoic acid receptor RXR-alpha (Homo sapiens) (UniProt P19793); assay: qHTS assay for small molecule antagonists of retinoid X receptor alpha signaling (AID 588546); details: HEK293T RXRa-UAS-bla, beta-lactamase ratio, antagonist mode;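 also: cells stimulated with 9-cis-retinoic acid as agonist; % is scaled to controls: 0 for no effect and ±100 for the full control effect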
Summary of the method: as §2

[20] = qHTS assay for small molecule activators of the human pregnane X receptor (PXR) signaling pathway (AID 720659; call rule not given here; also: 0% is about no effect); details: DPX-2 HepG2 CYP3A4-luciferase, 24 h; series mostly up to 92.3 µM

O=S(c1ccc(Cl)cc1)c1cc(Cl)c(Cl)cc1Cl (configuration not stated)
14.8%: max response [1]
active: Potency [8] 7.94 µM
inactive: Potency [2] | Potency [3] | outcome [4] | Potency [5] | activity change % (negative = inhibition) [6] -2.9% | activation [7] 3.87% | activation [9] 0.902% | max response [10] -1.31% | Potency [11] | max response [12] -25.7% | max response [13] -14.5% | Potency [14]

CC1(C)[C@@H]([C@@H](Br)C(Br)(Br)Br)[C@H]1C(=O)O[C@H](C#N)c1cccc(Oc2ccccc2)c1
active: Potency [13] 50.1 µM
inactive: outcome [4] | activity change % (negative = inhibition) [6] -17.9% | activation [7] 11.9% | activation [9] 0.917% | max response [10] -5.06% | Potency [11] | max response [12] -14.5% | Potency [14]

COC(=O)C1CCC(C(=O)OC)CC1 (configuration not stated)
inactive: Potency [2] | outcome [4] | Potency [16] | Potency [5] | activation [7] 8.46% | activation [8] -2.67% | activation [9] 0.798% | max response [10] 3.84% | Potency [11] | max response [13] -13.8% | Potency [14] | max response [18] 2.13%
36.1%: max response [1]
-4.14%: max response [15]
-8.09%: max response [17]

CN=C(N)NCC1CCOC1 (configuration not stated)
42%: max response [1]
-4.8%: max response [17]
-7.78%: max response [15]
inactive: Potency [2] | Potency [3] | Potency [16] | Potency [5] | max response [19] 8.29% | activity change % (negative = inhibition) [6] -7.34% | activation [7] 20.9% and -3.95% | activation [8] -4.18% | activation [9] 14.3% and -0.391% | max response [10] -3.68% and 0.552% | Potency [11] | max response [13] -9.41% | Potency [14] | max response [18] -8.95% and -6.71% | outcome [20]

CCCCCCCC/C=C\CCCCCCCCCCCCC
-11.4%: max response [17]
20.5%: max response [1]
inactive: Potency [2] | Potency [3] | Potency [16] | Potency [5] | max response [19] 1.65% | activation [7] -1.77% | activation [8] -1.6% | activation [9] -0.312% | max response [10] -1.02% | Potency [11] | max response [12] 1.5% | max response [13] -4.21% | Potency [14] | max response [18] -1.72% | outcome [20]
4.69%: max response [15]

CCCN(CCC)c1c([N+](=O)[O-])cc(C(F)(F)F)c(N)c1[N+](=O)[O-]
-8.88%: max response [17]
inactive: outcome [4] | Potency [5] | max response [19] -37.1% | activation [9] 2.99% | Potency [11] | max response [12] -7.36% | max response [13] -20.5%
active: Potency [14] 50.1 µM

Cc1c(Cl)cccc1Cl
-9.08%: max response [15]
-1.12%: max response [17]
inactive: Potency [3] | outcome [4] | Potency [16] | Potency [5] | max response [19] -5.5% | activity change % (negative = inhibition) [6] -11.7% | activation [8] -1.64% | activation [9] -0.186% | max response [10] -1.42% | Potency [11] | max response [13] -7.06% | Potency [14] | max response [18] -2.7% | outcome [20]

CN(C)Cc1cc(CN(C)C)c(O)c(CN(C)C)c1
-13.7%: max response [15]
-16.5%: max response [17]
inactive: Potency [16] | Potency [5] | max response [19] -13.1% | activation [7] -4% | activation [8] -0.675% | activation [9] -0.0067% | max response [10] -1.39% | Potency [11] | max response [12] -15.7% | max response [13] -7.71% | Potency [14] | max response [18] 1.59% | outcome [20]

CC1(C)CC(OC(=O)CCCCCCCCC(=O)OC2CC(C)(C)NC(C)(C)C2)CC(C)(C)N1
inactive: Potency [2] | Potency [3] | outcome [4] | Potency [16] | Potency [5] | activation [8] 2.54% | activation [9] 0.228% | max response [10] -4.12% | Potency [11] | max response [12] -3.17% | max response [13] -10.1% | max response [18] -0.828% | outcome [20]
5.94%: max response [1]
5.99%: max response [17]
-2.95%: max response [15]

O=C1CCCCCCCCCCC1
inactive: Potency [2] | Potency [16] | Potency [5] | max response [19] 4.14% | activity change % (negative = inhibition) [6] 4.81% | activation [7] -4.42% | activation [9] 0.997% | Potency [11] | max response [12] -14.8% | max response [13] -4.39% | max response [18] 0.58% | outcome [20]
31.3%: max response [1]
-19.7%: max response [15]
-10.4%: max response [17]

C1CCC2(CCCCO2)OC1
inactive: Potency [2] | Potency [3] | outcome [4] | Potency [16] | Potency [5] | max response [19] -3.1% | activity change % (negative = inhibition) [6] 7.84% | activation [9] 0.829% | max response [10] 0.092% | Potency [11] | max response [12] 2.39% | max response [13] 3.07% | Potency [14] | max response [18] -2.06% | outcome [20]
-9.54%: max response [17]
-20.2%: max response [15]
51.5%: max response [1]

COCCO
inactive: Potency [2] | Potency [3] | outcome [4] | Potency [16] | max response [19] 16.3% and -4.97% | activation [7] 0.424% and -0.727% | activation [9] -1.11% and -0.165% | Potency [11] | max response [12] -7.73% and 3.37% | max response [13] -2.14% and 3.11% | Potency [14]
37%: max response [1]
-5.91% and 1.76%: max response [15]
-8.45% and -6.73%: max response [17]
